Reference: paper PMC5540273 (PLoS ONE, 2017)

What follows are molecules tested on ROCK1. Details: concentration: 1 μM, replicates: in singlicate; n = 1.
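Note: KINOMEscan kinase panel screen.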

SMILES	%Inh [%]
COC(=O)c1cccc(NC(=O)NC2CCN(c3ccnc(Nc4ccc(F)cc4)n3)C2)c1 (stereo not drawn) [GSK1379725]	0
O=C(Nc1n[nH]c2nc(-c3cccs3)c(Br)cc12)C1CC1 [SB-735297]	0
CC(=O)c1c(C)c2cnc(Nc3ccc(N4CCNCC4)cn3)nc2n(C2CCCC2)c1=O	0
CN1c2ccc(-c3ccc(C(N)=O)cc3)cc2-c2[nH]ncc2S1(=O)=O	0
Cn1cncc1C(=O)NC1CCN(c2ccnc(Nc3ccc(F)cc3)n2)C1 (stereo not drawn) [GSK1379717]	0
Cn1cncc1-c1cc2c(Nc3ccc(OCc4ccccc4)cc3)ncnc2cn1 [GW281179]	82
COc1ccc(-c2coc3ccc(-c4nnc(C)o4)cc23)cc1	0
Cc1ccc(NC(=O)Nc2ccc(Cl)cc2)cc1-c1ccc(C(=O)Nc2ccncc2)cc1 [GSK1398472]	4
CC(=O)c1c(C)c2cnc(Nc3ccn(C)n3)nc2n(C2CCCC2)c1=O	0
COc1ccc(Nc2nccc(N3CCC(NC(=O)c4cc5ccccc5s4)C3)n2)cc1 (stereo not drawn) [GSK1379738]	8
Cc1nccc(-c2c(-c3ccc(F)cc3)ncn2CCCN2CCOCC2)n1.Cl [SB-282975]	0
NS(=O)(=O)c1cccc(N/C=C2\C(=O)Nc3ccc(S(=O)(=O)Cc4c(Cl)cccc4Cl)cc32)c1 [GSK398099]	0
Nc1cccc(-c2ccc3c(N)n[nH]c3c2)n1 [GSK2192730]	0
CCCCc1nn2ncccc2c1-c1ccnc(NC2CC2)n1 [GW684374]	0
CNc1nc(-c2ccc3c(N)n[nH]c3c2)cc(N2C[C@@H](C(=O)NC3CCCCC3)OC[C@H]2C)n1 [GSK2375584]	23
COc1cccc(C2=C(Nc3cc(Cl)c(O)c(Cl)c3)C(=O)NC2=O)c1 [SB-390767]	11
COc1ccc(CSc2nnc(-c3ccc4ncsc4c3)o2)cc1C(F)(F)F	11
Cc1c(Cn2c(C)c(C)n3c(=O)cc(N4CCOCC4)nc23)cccc1C(F)(F)F [GSK2328680]	11
Cc1ccccc1-c1cc(-c2c[nH]nc2-c2ccccn2)ccn1 [GW680061]	0
COc1ccc(Nc2nccc(NCCNC(=O)Nc3cc(C)ccc3C)n2)cc1 [GSK1379899]	6

The molecules below were run on ROCK2. Details: concentration: 1 μM, replicates: in singlicate; n = 1.

SMILES	%Inh [%]
O=C(Nc1n[nH]c2nc(-c3ccco3)c(Br)cc12)C1CCN(Cc2ccccc2)C1.O=C(O)[C@H](O)[C@@H](O)C(=O)O (stereo not drawn) [SB-742034]	0
Cn1cnc2c(N)ncnc21 [SKF-97623]	26
COc1ccc(Nc2nccc(-c3ccc(NC(=O)c4cc5cc(F)ccc5[nH]4)cc3)n2)cc1 [GSK1229496]	10
CNC(=O)c1ccc(C)c(-n2c(C)cc(OCc3ccc(F)cc3F)c(Br)c2=O)c1	0
Nc1nccc(-c2c(-c3ccc(F)cc3)ncn2C2CCN(Cc3ccccc3)CC2)n1 [SB-219980]	0
Cc1ccc(NC(=O)Nc2ccccc2)cc1-c1ccc(C(=O)Nc2ccncc2)cc1 [GSK1398471]	0
Fc1ccc(-c2nc[nH]c2-c2ccncc2)cc1 [SB-217360]	26
CC(C)c1cc(-c2ccc3c(N)n[nH]c3c2)nc(N)n1 [GSK2250882]	20
Fc1ccc(-c2nc3n(c2-c2ccncc2)CCS3)cc1 [GI98581]	0
CCc1ccc(-c2ccc3c(c2)-c2n[nH]cc2S(=O)(=O)N3C)cc1	0
COc1ccc(CSc2nnc(-c3ccc4c(c3)CCO4)o2)cc1	0
CSc1ccc(-c2nc3n(c2-c2ccncc2)CCC3)cc1 [SKF-105561]	0
COc1cccc(NC(=O)Nc2ccc(C)c(-c3ccc(C(=O)Nc4ccncc4)cc3)c2)c1 [GSK1398474]	0
O=c1cc(N2CCOCC2)nc2n(Cc3cccc(Cl)c3Cl)c3ccccc3n12 [GSK2299009]	0
COC(=O)c1cccc(NC(=O)NC2CCN(c3ccnc(Nc4ccc(F)cc4)n3)C2)c1 (stereo not drawn) [GSK1379725]	0
O=C(Nc1n[nH]c2nc(-c3cccs3)c(Br)cc12)C1CC1 [SB-735297]	0
CC(=O)c1c(C)c2cnc(Nc3ccc(N4CCNCC4)cn3)nc2n(C2CCCC2)c1=O	0
CN1c2ccc(-c3ccc(C(N)=O)cc3)cc2-c2[nH]ncc2S1(=O)=O	11
CNc1cc(-c2ccc3c(N)n[nH]c3c2)nc(N)n1 [GSK2224810]	29

SMILES	%Inh [%]
Cn1cncc1C(=O)NC1CCN(c2ccnc(Nc3ccc(F)cc3)n2)C1 (stereo not drawn) [GSK1379717]	19
Cn1cncc1-c1cc2c(Nc3ccc(OCc4ccccc4)cc3)ncnc2cn1 [GW281179]	74
COc1ccc(-c2coc3ccc(-c4nnc(C)o4)cc23)cc1	0
Cc1ccc(NC(=O)Nc2ccc(Cl)cc2)cc1-c1ccc(C(=O)Nc2ccncc2)cc1 [GSK1398472]	0
CC(=O)c1c(C)c2cnc(Nc3ccn(C)n3)nc2n(C2CCCC2)c1=O	0
COc1ccc(Nc2nccc(N3CCC(NC(=O)c4cc5ccccc5s4)C3)n2)cc1 (stereo not drawn) [GSK1379738]	21
Cc1nccc(-c2c(-c3ccc(F)cc3)ncn2CCCN2CCOCC2)n1.Cl [SB-282975]	0
CC[C@@H]1CO[C@H](C(=O)Nc2ccccc2)CN1c1cc(-c2ccc3c(N)n[nH]c3c2)nc(NC)n1 [GSK2376236]	52
NS(=O)(=O)c1cccc(N/C=C2\C(=O)Nc3ccc(S(=O)(=O)Cc4c(Cl)cccc4Cl)cc32)c1 [GSK398099]	2
Nc1cccc(-c2ccc3c(N)n[nH]c3c2)n1 [GSK2192730]	0
CCCCc1nn2ncccc2c1-c1ccnc(NC2CC2)n1 [GW684374]	0
CNc1nc(-c2ccc3c(N)n[nH]c3c2)cc(N2C[C@@H](C(=O)NC3CCCCC3)OC[C@H]2C)n1 [GSK2375584]	26
COc1cccc(C2=C(Nc3cc(Cl)c(O)c(Cl)c3)C(=O)NC2=O)c1 [SB-390767]	11
COc1ccc(CSc2nnc(-c3ccc4ncsc4c3)o2)cc1C(F)(F)F	0
Cc1c(Cn2c(C)c(C)n3c(=O)cc(N4CCOCC4)nc23)cccc1C(F)(F)F [GSK2328680]	10
CNc1nc(-c2ccc3c(N)n[nH]c3c2)cc(N2C[C@@H](C(=O)Nc3ccccc3)CC[C@H]2C)n1 [GSK2298859]	61
Cc1ccccc1-c1cc(-c2c[nH]nc2-c2ccccn2)ccn1 [GW680061]	3
COc1ccc(Nc2nccc(NCCNC(=O)Nc3cc(C)ccc3C)n2)cc1 [GSK1379899]	14
